Data reported in PubChem BioAssay.
Activity calls are given as the source filed them.

Columns and labels:
[1] = small molecules captured by biotinylated probe aFSTL3 – biochemical, small-molecule microarray, fluorescence 635/667, stem cell growth factor project, primary screen (AID 1064); conditions: higher = more signal;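 also: measures binding of the biotinylated anti-FSTL3 antibody to printed compounds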
[2] = binders from COS7 lysate, DM2A8 probe, primary screen, torsin A project, cell lysate, small-molecule microarray, fluorescence 635/667 (AID 1065); conditions: higher = more signal, COS7 lysate expressing mutant human TOR1A
[3] = small molecules captured by biotinylated probe aFGF2 – biochemical, small-molecule microarray, fluorescence 635/667, stem cell growth factor project, primary screen (AID 1067); conditions: higher = more signal;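 also: measures binding of biotinylated aFGF2 protein to printed compounds on slides; z-score merges feature fluorescence and signal-to-noise across triplicate slides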
[4] = small molecules captured by biotinylated probe aFGF10 – biochemical, small-molecule microarray, fluorescence 635/667, stem cell growth factor project, primary screen (AID 1071); conditions: higher = more signal;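 also: score merges 667 nm spot intensity and signal to noise from triplicate slides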
[5] = target: Neurogenic locus notch homolog protein 2 (Homo sapiens) (UniProt Q04721); experiment: small molecules binding Notch2 protein – biochemical, small-molecule microarray, 635 nm fluorescence, stem cell growth factors, primary screen (AID 1073); conditions: higher = more signal
[6] = target: Pro-neuregulin-1, membrane-bound isoform (Homo sapiens) (UniProt Q02297); experiment: small molecules binding neuregulin-1 protein – biochemical, small-molecule microarray, fluorescence 635/667, psychiatric disease protein project, primary screen (AID 1075); conditions: NRG1 binding, 635 nm fluorescence, higher = more signal;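 also: score combines 667 nm spot fluorescence with signal to noise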
[7] = test system: Neuregulin-1 EGF-like domain; experiment: small molecules binding NRG1 EGF domain – biochemical, small-molecule microarray, 635 nm fluorescence, primary screen (AID 1081); conditions: higher = more signal;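 also: binding of the protein to compounds printed on small-molecule microarray slides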
[8] = FRG1 expression reporter modulators in myotubes – cell-based, C2C12 myotubes, firefly/Renilla luciferase, luminescence, FRG1 inhibition for FSHD, primary screen (AID 1084); conditions: FRG1 promoter luciferase, higher = more signal, called active from +8 up or from −8 down
[9] = small molecules captured by biotinylated probe aFST – biochemical, small-molecule microarray, fluorescence 635/667, stem cell growth factor project, primary screen (AID 1086); conditions: higher = more signal;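 also: score merges 667 nm fluorescence with signal-to-noise of each printed compound spot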
[10] = binders of probe aHhip on microarray, primary screen, stem cell growth factor project, biochemical, small-molecule microarray, fluorescence 635/667 (AID 1087); conditions: higher = more signal;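 also: score merges spot fluorescence at 667nm with spot signal to noise ratio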
[11] = test system: PRMT1 (protein arginine N-methyltransferase 1); experiment: small molecules binding arginine methyltransferase PRMT1 – biochemical, small-molecule microarray, 635 nm fluorescence, primary screen (AID 1088); conditions: higher = more signal;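 also: binding of Prmt1 protein to compounds spotted on small-molecule microarray slides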
[12] = growth effects on S. cerevisiae YJM789 – YJM789 clinical isolate, OD600, 24 h, basal, primary screen (AID 1089); conditions: higher = more signal, called active from +8 up or from −8 down;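 also: growth of clinical yeast isolate S. cerevisiae YJM 789 seeded 1000 cells per well; test concentration not given here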
[13] = S. pombe growth modifiers, basal conditions – strain 972, OD600, 24 h, no modulator, primary screen (AID 1090);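 also: basal condition with compound alone and no growth modifier present; test concentration not given here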; conditions: S. pombe 972 growth, higher = more signal, called active from +8 up or from −8 down
[14] = budding yeast growth modifiers under rapamycin – strain BY4716, OD600, 96 h, primary screen (AID 1091); also: test concentration not given here; conditions: S. cerevisiae BY4716 + rapamycin, higher = more signal, called active from +8 up or from −8 down
[15] = target: Torsin-1A-interacting protein 2 (Homo sapiens) (UniProt Q8NFQ8); experiment: small molecules binding lysate-expressed LULL1 – cell lysate, human LULL1 lysate, 635/667 nm fluorescence, primary screen (AID 1092); conditions: small-molecule microarray, hLULL1 lysate binding, 635 nm fluorescence; higher = more signal;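 also: probe is lysate of COS7 cells overexpressing human LULL1; score merges per-feature 667 nm fluorescence with signal-to-noise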
[16] = optical density change of DRC41 E. coli – strain DRC41, OD650, 24 h, E. coli filamentation project, primary screen (AID 1093);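 also: MC1000 strain lacking acrAB efflux and sulA so SOS filamentation is blocked; test concentration not given here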; conditions: E. coli DRC41 growth, higher = more signal, called active from +8 up or from −8 down
[17] = probe aLefty2 binding to arrayed compounds – biochemical, biotinylated probe, 635/667 nm fluorescence, primary screen (AID 1094); conditions: small-molecule microarray, higher = more signal;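 also: score merges spot fluorescence near 667 nm with spot signal-to-noise ratio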
[18] = test system: Noggin (protein binding on small-molecule microarray); experiment: small molecules binding Noggin protein – biochemical, 635/667 nm fluorescence, primary screen (AID 1095); conditions: 635 nm fluorescence, higher = more signal;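 also: score merges 667 nm feature fluorescence with signal to noise over triplicate slides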
[19] = target: Neurogenic locus notch homolog protein 3 (Homo sapiens) (UniProt Q9UM47); experiment: small molecules binding NOTCH3 protein – biochemical, 635/667 nm fluorescence, primary screen (AID 1096); conditions: small-molecule microarray, 635 nm fluorescence, higher = more signal
[20] = probe aEGFR binding to arrayed compounds – biochemical, biotinylated probe, 635/667 nm fluorescence, primary screen (AID 1097); conditions: small-molecule microarray, higher = more signal;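 also: probe is a biotinylated anti-EGFR antibody binding compounds printed on slides; score combines fluorescence near 667 nm and signal to noise of each spot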

Sequence of Neurogenic locus notch homolog protein 2 (Homo sapiens) (Q04721 whole entry, looked up, canonical isoform): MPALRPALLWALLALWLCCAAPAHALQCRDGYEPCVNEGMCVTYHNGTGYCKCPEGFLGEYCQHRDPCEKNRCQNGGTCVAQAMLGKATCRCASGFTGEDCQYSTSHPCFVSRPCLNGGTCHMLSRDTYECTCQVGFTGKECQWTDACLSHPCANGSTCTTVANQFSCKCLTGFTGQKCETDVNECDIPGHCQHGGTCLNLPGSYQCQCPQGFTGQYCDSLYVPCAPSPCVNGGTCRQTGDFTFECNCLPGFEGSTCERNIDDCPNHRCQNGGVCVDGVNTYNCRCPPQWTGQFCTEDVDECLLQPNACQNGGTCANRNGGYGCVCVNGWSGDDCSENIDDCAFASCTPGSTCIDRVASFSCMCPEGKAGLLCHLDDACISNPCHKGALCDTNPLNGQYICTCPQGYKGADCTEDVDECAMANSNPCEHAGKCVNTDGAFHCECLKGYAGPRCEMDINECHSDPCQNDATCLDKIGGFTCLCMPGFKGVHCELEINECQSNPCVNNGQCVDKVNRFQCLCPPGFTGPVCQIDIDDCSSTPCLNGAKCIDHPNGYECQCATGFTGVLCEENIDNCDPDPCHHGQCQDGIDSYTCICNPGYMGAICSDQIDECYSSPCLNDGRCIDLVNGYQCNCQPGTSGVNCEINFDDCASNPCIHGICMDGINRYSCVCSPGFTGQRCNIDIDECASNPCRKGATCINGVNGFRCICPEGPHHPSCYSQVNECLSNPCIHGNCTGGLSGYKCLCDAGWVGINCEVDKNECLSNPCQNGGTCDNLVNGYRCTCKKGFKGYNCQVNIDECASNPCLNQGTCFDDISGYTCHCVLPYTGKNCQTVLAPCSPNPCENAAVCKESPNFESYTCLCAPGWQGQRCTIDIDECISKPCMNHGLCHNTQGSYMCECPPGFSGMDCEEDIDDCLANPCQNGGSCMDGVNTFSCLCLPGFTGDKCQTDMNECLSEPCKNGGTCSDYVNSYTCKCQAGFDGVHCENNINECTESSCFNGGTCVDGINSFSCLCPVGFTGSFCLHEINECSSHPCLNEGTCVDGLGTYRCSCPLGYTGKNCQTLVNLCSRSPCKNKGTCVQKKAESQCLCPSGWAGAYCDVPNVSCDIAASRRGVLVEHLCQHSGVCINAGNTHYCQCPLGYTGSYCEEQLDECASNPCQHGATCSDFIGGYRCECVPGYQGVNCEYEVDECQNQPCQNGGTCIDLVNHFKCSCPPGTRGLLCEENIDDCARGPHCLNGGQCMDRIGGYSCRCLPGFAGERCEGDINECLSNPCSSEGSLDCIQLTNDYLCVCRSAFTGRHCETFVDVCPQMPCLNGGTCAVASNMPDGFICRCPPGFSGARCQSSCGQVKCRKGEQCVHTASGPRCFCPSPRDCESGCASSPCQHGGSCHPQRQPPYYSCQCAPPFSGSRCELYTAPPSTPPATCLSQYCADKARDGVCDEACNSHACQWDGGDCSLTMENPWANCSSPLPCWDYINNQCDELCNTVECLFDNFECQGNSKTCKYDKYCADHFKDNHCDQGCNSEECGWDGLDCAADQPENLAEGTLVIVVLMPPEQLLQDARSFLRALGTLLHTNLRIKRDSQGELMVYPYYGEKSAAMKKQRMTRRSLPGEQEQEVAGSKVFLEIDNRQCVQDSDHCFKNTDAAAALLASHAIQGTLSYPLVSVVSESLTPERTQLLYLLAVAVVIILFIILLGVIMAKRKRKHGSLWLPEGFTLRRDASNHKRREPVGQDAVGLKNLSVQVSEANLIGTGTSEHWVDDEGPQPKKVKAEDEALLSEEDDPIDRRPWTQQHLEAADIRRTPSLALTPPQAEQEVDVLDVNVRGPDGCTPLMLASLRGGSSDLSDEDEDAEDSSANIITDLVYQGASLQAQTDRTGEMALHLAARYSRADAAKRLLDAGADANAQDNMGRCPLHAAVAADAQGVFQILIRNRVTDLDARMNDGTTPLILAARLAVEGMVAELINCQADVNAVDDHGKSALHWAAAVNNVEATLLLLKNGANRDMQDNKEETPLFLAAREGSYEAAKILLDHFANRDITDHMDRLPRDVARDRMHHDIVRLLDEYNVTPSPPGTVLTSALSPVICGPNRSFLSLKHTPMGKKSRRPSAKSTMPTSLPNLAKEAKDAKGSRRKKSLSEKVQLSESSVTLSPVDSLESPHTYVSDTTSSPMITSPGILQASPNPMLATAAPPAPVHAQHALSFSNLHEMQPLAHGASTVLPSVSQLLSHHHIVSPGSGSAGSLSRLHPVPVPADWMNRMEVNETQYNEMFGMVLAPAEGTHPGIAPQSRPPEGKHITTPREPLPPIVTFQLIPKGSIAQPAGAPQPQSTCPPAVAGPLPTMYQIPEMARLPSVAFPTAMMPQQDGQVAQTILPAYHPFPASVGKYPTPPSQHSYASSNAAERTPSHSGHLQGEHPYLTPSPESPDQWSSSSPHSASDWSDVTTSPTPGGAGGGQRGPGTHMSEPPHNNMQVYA
Sequence of Neurogenic locus notch homolog protein 3 (Homo sapiens) (Q9UM47 whole entry, looked up): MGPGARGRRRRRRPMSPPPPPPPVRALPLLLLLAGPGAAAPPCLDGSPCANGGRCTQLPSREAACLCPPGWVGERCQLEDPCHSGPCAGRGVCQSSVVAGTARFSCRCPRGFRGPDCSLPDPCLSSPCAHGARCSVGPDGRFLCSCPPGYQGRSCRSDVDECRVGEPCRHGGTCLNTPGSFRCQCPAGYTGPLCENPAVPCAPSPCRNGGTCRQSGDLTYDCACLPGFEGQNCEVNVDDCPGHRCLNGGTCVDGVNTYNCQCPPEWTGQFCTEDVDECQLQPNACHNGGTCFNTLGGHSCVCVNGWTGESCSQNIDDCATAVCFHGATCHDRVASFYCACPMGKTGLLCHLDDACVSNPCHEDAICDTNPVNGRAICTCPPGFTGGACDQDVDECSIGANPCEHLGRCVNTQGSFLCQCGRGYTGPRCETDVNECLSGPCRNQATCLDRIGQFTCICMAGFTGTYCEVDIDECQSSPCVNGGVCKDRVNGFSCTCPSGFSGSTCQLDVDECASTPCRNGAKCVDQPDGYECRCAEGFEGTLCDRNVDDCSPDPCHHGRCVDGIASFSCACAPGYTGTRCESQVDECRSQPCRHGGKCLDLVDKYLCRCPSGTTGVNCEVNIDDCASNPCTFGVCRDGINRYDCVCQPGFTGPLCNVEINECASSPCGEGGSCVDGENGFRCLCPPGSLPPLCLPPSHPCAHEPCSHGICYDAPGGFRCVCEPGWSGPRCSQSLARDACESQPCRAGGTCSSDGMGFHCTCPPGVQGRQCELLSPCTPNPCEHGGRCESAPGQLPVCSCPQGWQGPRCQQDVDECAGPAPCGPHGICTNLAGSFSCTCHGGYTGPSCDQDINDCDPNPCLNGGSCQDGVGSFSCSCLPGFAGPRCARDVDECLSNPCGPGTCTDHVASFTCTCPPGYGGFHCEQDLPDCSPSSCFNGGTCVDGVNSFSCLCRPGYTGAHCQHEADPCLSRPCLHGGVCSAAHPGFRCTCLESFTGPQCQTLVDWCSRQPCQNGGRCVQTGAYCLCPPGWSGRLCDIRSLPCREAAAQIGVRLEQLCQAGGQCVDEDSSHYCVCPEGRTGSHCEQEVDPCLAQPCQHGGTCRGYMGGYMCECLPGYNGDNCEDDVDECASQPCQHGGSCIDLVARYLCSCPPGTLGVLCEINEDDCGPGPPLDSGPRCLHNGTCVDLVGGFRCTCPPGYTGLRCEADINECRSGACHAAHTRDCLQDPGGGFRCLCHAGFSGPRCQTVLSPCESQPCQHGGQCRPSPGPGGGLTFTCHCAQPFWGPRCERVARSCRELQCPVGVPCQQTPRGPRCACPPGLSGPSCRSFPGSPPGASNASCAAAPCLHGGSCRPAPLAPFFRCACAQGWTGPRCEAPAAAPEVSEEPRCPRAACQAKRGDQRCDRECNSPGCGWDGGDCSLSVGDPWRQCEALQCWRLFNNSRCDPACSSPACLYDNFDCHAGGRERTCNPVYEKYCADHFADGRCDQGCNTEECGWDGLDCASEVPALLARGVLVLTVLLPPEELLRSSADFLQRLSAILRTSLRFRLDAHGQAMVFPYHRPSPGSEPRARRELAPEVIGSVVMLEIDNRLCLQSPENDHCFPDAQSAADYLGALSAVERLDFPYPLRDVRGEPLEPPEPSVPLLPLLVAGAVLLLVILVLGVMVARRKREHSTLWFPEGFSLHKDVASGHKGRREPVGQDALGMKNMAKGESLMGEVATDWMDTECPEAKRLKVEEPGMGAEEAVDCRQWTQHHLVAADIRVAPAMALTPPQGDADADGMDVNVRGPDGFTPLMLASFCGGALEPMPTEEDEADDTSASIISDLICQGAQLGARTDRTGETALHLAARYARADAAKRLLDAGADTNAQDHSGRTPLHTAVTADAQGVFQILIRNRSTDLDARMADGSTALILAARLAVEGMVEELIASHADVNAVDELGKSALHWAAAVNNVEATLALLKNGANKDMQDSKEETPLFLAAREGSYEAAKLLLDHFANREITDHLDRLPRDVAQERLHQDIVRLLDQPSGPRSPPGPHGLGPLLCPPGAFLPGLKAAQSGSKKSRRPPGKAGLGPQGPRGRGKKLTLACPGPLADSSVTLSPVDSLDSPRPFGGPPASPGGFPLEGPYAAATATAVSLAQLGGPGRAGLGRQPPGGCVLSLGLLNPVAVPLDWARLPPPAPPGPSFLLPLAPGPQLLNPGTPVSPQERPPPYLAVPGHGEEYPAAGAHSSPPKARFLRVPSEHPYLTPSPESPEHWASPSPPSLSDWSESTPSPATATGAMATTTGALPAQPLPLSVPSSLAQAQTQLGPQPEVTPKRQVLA

| Compound | composite z-score [1] | composite z-score [2] | composite z-score [3] | composite z-score [4] | composite z-score [5] | composite z-score [6] | composite z-score [7] | z-score [8] | composite z-score [9] | composite z-score [10] | composite z-score [11] | z-score [12] | z-score [13] | z-score [14] | composite z-score [15] | z-score [16] | composite z-score [17] | composite z-score [18] | composite z-score [19] | composite z-score [20] |
| --- | --- | --- | --- | --- | --- | --- | --- | --- | --- | --- | --- | --- | --- | --- | --- | --- | --- | --- | --- | --- |
| CC(C)C[C@@H]1NC(=O)[C@@H]2C[C@H](C(=O)NCCCCCCNC(=O)CS)[C@H](c3cccc(OCCO)c3)N2C1=O | -0.514 | 1.05 | 0.0379 | 0.968 | 1.34 | 1.21 | 1.39 | 0.509 (inactive) | 0.756 | -0.069 | 1.54 | 0.509 (inactive) | 0.679 (inactive) | 1.52 (inactive) | 2.84 | -0.616 (inactive) | -0.0124 | 1.66 | 1.02 | 0.0618 |
| O=C1O[C@@H](c2ccccc2)[C@@H](c2ccccc2)N2[C@@H](c3ccc(OCCO)cc3)[C@]3(C(=O)Nc4ccc(C#CC5(O)CCCCCC5)cc43)[C@@H](C(=O)O)[C@H]12 | 0.0507 | 0.733 | -0.0579 | 0.635 | 0.456 | 1.24 | 1.07 | 0.259 (inactive) | 0.193 | 0.0176 | 1.35 | 2.79 (inactive) | -0.256 (inactive) | 0.757 (inactive) | 2.64 | 2.21 (inactive) | -0.166 | 0.674 | 0.743 | -0.0828 |
| COC(=O)[C@@]1(Cc2ccccc2)[C@H]2c3cc(C(=O)N(C)C)n(Cc4ccc(C(F)(F)F)nc4)c3C[C@H]2CN1C(=O)c1ccccc1 | 0.261 | 0.0724 | 0.233 | 0.699 | 1.67 | 1.9 | 1.48 | 0.0597 (inactive) | 1.74 | -0.126 | 0.644 | 1.06 (inactive) | 1.28 (inactive) | 1.67 (inactive) | 3.69 | -0.755 (inactive) | 0.348 | -0.498 | 1.03 | 0.228 |
| C[C@@H]1ON(c2ccc(I)cc2)[C@H](c2cccc(NC(=O)OCC3c4ccccc4-c4ccccc43)c2)[C@H]1C(=O)N1C(=O)OC[C@H]1Cc1ccccc1 | -0.162 | 0.382 | -0.132 | 0.15 | 0.524 | 0.608 | 0.0222 | 0.108 (inactive) | 0.0393 | 0.132 | 0.908 | 0.882 (inactive) | 0.534 (inactive) | 1.33 (inactive) | 0.77 | 1.28 (inactive) | 0.437 | 0.493 | 0.893 | 0.0773 |
| CCOC(=O)C1=CC[C@@H](c2ccc(OC)cc2)N(S(=O)(=O)c2ccc(C)cc2)[C@H]1c1ccc(C)cc1 | -0.208 | -0.236 | -0.062 | 0.584 | 1.52 | 0.46 | 1.05 | 0.0599 (inactive) | 1.11 | -0.0618 | 0.966 | 0.106 (inactive) | 0.529 (inactive) | 0.53 (inactive) | 2.84 | -0.747 (inactive) | 0.194 | 0.191 | 1.09 | 0.0656 |
| CC(C)N1C(=O)C[C@@](C(=O)NCCN2CCOCC2)(c2ccc([N+](=O)[O-])cc2)[C@H]1c1ccc(CO)cc1 | 0.489 | -0.32 | -0.21 | -0.692 | -0.575 | 0.543 | 0.851 | 1.08 (inactive) | -1.1 | -0.0708 | 0.266 | -1.77 (inactive) | -0.274 (inactive) | -1.76 (inactive) | 3.61 | 0.214 (inactive) | -0.001 | 0.193 | -0.958 | -0.228 |
| COc1ccc(C(=O)Nc2cccc(CN3C(=O)[C@@]4(O[C@@H](CC(=O)N5CCC[C@H]5CO)[C@H]([Si](C)(C)c5ccc(OC)cc5)[C@H]4C)c4ccccc43)c2)cc1 | -0.226 | 0.484 | -0.0625 | 0.0314 | 0.518 | 1.39 | 1.13 | -3.85 (inactive) | -0.0084 | -0.261 | 1.55 | -0.624 (inactive) | 0.706 (inactive) | -1.2 (inactive) | 0.983 | -0.126 (inactive) | -0.102 | 0.766 | 0.957 | -0.118 |
| C=CCNC(=O)[C@H]1[C@@H]2C(=O)O[C@@H](c3ccccc3)[C@@H](c3ccccc3)N2[C@@H](c2ccccc2OCCO)[C@]12C(=O)N(C(=O)OCCOC)c1ccc(C#Cc3ccc(OC)cc3)cc12 | 0.0122 | 0.633 | 0.0074 | 0.668 | 0.615 | 1.33 | 1.21 | 1.34 (inactive) | 0.101 | -0.0645 | 1.55 | 2.2 (inactive) | 0.823 (inactive) | 6.52 (inactive) | 2.94 | 0.769 (inactive) | -0.0998 | 0.173 | 0.647 | -0.092 |
